mHTT-CaM PPI inh = mHTT-calmodulin interaction abrogation | P42858 | AlphaScreen His-mHTT/GST-CaM binding, luminescence | inhibition, % at 15 µM | actives 3.6% (n = 190,000)
Pf apPOL inh = Pf-apPOL DNA polymerase inhibition; Recombinant Pf-apPOL, molecular beacon fluorescence, 1.5 h; inhibition, % at 10 µM; actives 0.25% (n = 210,000); AID 1794808
Numbers stand for hits; n = inactive; x = not tested or not shown. The sample as a whole holds a higher share of hits than the screen did. Rule as the data show it: active = inhibition above about 50%; inactive = the rest.

SMILES	mHTT-CaM PPI inh	Pf apPOL inh
Cc1c(O)ccc2c(CN3CCC(C)CC3)cc(=O)oc12	n	n
COc1cc(-c2nc(-c3cccs3)c(-c3cccs3)[nH]2)ccc1O	97	n
Cc1ccc(C(c2ccccc2)C2([N+](=O)[O-])C(=O)c3ccccc3C2=O)c(C)c1 (centres undefined)	n	n
COc1ccccc1[C@H]1C(c2ccc(F)cc2)=NN(c2ccccc2)[C@@H]1CO	67	n
CN1C(=O)CC(C(=O)O)SC1=Nc1ccc(Cl)c(C(F)(F)F)c1 (centres undefined)	n	n
CN1CCN(Cc2ccc(-c3cccc([N+](=O)[O-])c3)o2)CC1	n	n
O=C1CCCC(=O)N1c1ccc(NCCc2ccccn2)c([N+](=O)[O-])c1	n	n
O=C1/C(=C/c2cc(Br)ccc2O)N=C2CCCCCN12	n	n
Oc1ccc(Cl)cc1C1=NNC(c2ccc(Br)cc2)C1 (centres undefined)	75	n
COc1ccc(S(=O)(=O)NCCC2CCN(C(=O)c3ccccc3)CC2)cc1	n	n
CC(C)(C)c1ccc(-c2nc3cc(N)ccc3o2)cc1	n	n
CCN(CC)c1ccc(C=NCCc2ccccc2)c(O)c1	80	n
COc1ccc(N2CC(c3nnc(NC(=O)Cc4cccc(F)c4)o3)CC2=O)cc1 (centres undefined)	n	n
CCOc1ccccc1C(=O)NC1CC(=O)N(C2CC2)C1 (centres undefined)	n	n
COc1cc(C2CC(=O)Nc3n[nH]c(-c4ccccc4)c32)ccc1O (centres undefined)	54	n
Cc1nc2ncccn2c1-c1csc(Nc2ccccn2)n1	73.0	n
COCCCNC(=O)N1CCCCCC1c1ccc(Cl)cc1 (centres undefined)	n	72
COc1cc(C2Oc3ccccc3C=C2[N+](=O)[O-])ccc1OCc1ccccc1 (centres undefined)	n	n
CC1(C)CC(=O)C2=C(C1)OC(N)=C(C#N)C2c1ccc(-c2ccccc2)cc1 (centres undefined)	n	n
COc1ccccc1CNC(=O)C1CCN(c2cncnc2N2CCCC2)CC1	n	n
O=C(c1ccc([N+](=O)[O-])cc1Cl)N1CCc2ccccc21	n	n
CCCn1cnnc1C1CCCCN1S(=O)(=O)c1cccnc1 (centres undefined)	n	n
Clc1ccc(CN2CCc3nc(N4CCN(c5ccccc5)CC4)ncc3C2)cc1	n	n
Cc1cccc(NC(c2ccccc2)c2ccc3ccc(C)nc3c2O)n1 (centres undefined)	77	n
O=C(Nc1ncc(Cc2ccccc2Cl)s1)c1cccc([N+](=O)[O-])c1	n	n
SMILES	mHTT-CaM PPI inh	Pf apPOL inh
CC1(O)NC(C(C#N)C#N)=C(C#N)C(c2ccc(F)cc2)C1[n+]1ccccc1 (centres undefined)	n	n
Cc1ccc(C)c(S(=O)(=O)N=C2C=C(Br)C(=O)c3ccccc32)c1	n	n
N#Cc1c(N=Cc2cccnc2)sc2c1CCCC2	55.0	n
N#CC1=C(N)Oc2n[nH]c(-c3ccc4c(c3)OCO4)c2C1c1ccc(Cl)cc1 (centres undefined)	81.0	n
Cc1oc2c3c(ccc2c(=O)c1-c1ccc2c(c1)OCCO2)OCCO3	n	n
COc1ccccc1-n1nc(C(=O)Nc2ccc(C)c(F)c2)c2ccccc2c1=O	n	n
COc1cc(OC)c2ccc(=O)oc2c1C(CCN1CCOCC1)c1ccc2c(c1)OCO2 (centres undefined)	n	n
O=C(CCC(=O)N1CC2CCCN2c2ccccc21)NCCN1CCCC1 (centres undefined)	68	n
CC(=O)Nc1ccc(S(=O)(=O)Nc2ccc(Nc3ccccc3)cc2)cc1	83	n
Nc1cc(C2CCN(C(=O)Nc3cccc(Br)c3)CC2)no1	n	n
Cc1cc(C)cc(NC(=O)N2CCCC2c2cc(C(C)C)no2)c1 (centres undefined)	n	n
Cc1nc(N)sc1-c1csc(Nc2ccccc2)n1	89	n
CCOc1cc2c(c([N+](=O)[O-])c1)NC(C(C)C)C1CC=CC21 (centres undefined)	73	n
CCCC1=NN(c2ccccc2)C(=O)/C1=C\c1cc(Cl)c(O)c(OC)c1	66.0	n
CCn1c(=O)c(N2CCC(NC(=O)Nc3c(C)cccc3C)CC2)nc2ccccc21	n	n
Cc1nc2cc(N=Cc3ccc(Br)cc3)ccc2n1C	n	53
CC(C)CC1C(=O)N(Cc2cn(CCC3OCCO3)nn2)CCS(=O)(=O)N1Cc1ccc(-c2ccc(Cl)c(Cl)c2)cc1 (centres undefined)	71.8	n
O=C(Nc1nccn(-c2cccc(Cl)c2)c1=O)c1ccccn1	n	n
CCSc1nnc2c(n1)OC(c1ccccn1)Nc1ccccc1-2 (centres undefined)	n	93
Cc1ccccc1-c1nc(C2CCN(C(=O)c3ccc(Br)cc3)CC2)no1	54	n
CCOc1cccc2nnc(NC(=O)c3ccc(C(F)(F)F)cc3)n12	n	n
O=C(Cc1c(F)cccc1Cl)Nc1nnc(C2CC(=O)N(c3ccccc3)C2)o1 (centres undefined)	64	n
Cc1nnc(C2CCCN(C(=O)c3cc(-c4cccs4)[nH]n3)C2)s1 (centres undefined)	n	n
O=C(c1ccccc1)N1CCC(CCNS(=O)(=O)c2ccc(Cl)cc2)CC1	55	n
CC(=O)Nc1cc(C(=O)N2CCN(c3cccc(C)c3C)CC2)c2ccc(C)nc2c1	95	n
SMILES	mHTT-CaM PPI inh	Pf apPOL inh
O=[N+]([O-])c1ccc(S(=O)(=O)N2CCN(c3ccccn3)CC2)cc1	n	n
Cc1ccsc1C(=O)N1CCC(n2nc(-c3ccsc3)ccc2=O)CC1	96	n
Cc1ccc2nc(-c3ccc(NC(=O)c4ccccc4)cc3)sc2c1	x	n
COc1cccc(C2Oc3ccc(Cl)cc3C3CC(c4ccco4)=NN32)c1 (centres undefined)	n	n
Nc1c(S(=O)(=O)O)cc(Nc2ccc(Nc3nc(Cl)nc(Nc4ccc(S(=O)(=O)O)cc4)n3)c(S(=O)(=O)O)c2)c2c1C(=O)c1ccccc1C2=O	x	n
COc1ccc(NC(=O)c2cc(OC)c(OC)c(OC)c2)c([N+](=O)[O-])c1	n	n
COc1ccc(-c2[nH]n(-c3nc4ccccc4s3)c(=O)c2C=NCCN2CCOCC2)cc1	68	n
Cc1nc(-c2nnc(NC(=O)c3cc(Cl)cc(Cl)c3)o2)cs1	n	n
Cc1cc(-c2csc(N)n2)cc(C)c1C	n	n
COc1ccc(OC)c(NS(=O)(=O)c2ccc3[nH]c4c(c3c2)CCCC4)c1	71	n
CCCN1C(=O)Cc2cc(C(=O)N3CCN(c4ccccc4C)CC3)ccc21	54.9	n
C=CCSc1nnc2c(n1)OC(c1ccc(OCC)cc1)N(C(C)=O)c1ccccc1-2 (centres undefined)	55	n
Cc1nc2c(c(N3CCCCC3)n1)CN(C(=O)C1CCC1)CC2	n	n
CCOc1cc(/C=C/c2ccc3cccc(O)c3n2)ccc1O	n	n
CC1=Nc2ccccc2C1=Cc1c(O)n(-c2ccc(Cl)cc2)c(=O)[nH]c1=O	n	n
CN1C(=O)C2CCCCN2c2ccc(C(=O)NCCCN3CCCCCC3)cc21 (centres undefined)	n	n
COc1ccc(-c2nn(Cc3ccccc3F)c(=O)c3nc(C)sc23)cc1OC	65	n
Cc1cc(C(=O)N2CCC(COCc3ccccc3)CC2)no1	n	n
CC(C)(C)N=C1Nc2ncccc2NC12CCCN(C(=O)c1cc(-c3cccs3)[nH]n1)C2 (centres undefined)	n	n
Cc1ccc(C2=NN(C(=O)CN3CCOCC3)C(c3ccc(Cl)cc3)C2)cc1C (centres undefined)	n	n
O=[N+]([O-])c1ccc(N2CCSCC2)nc1	n	66
O=C(Cc1csc(NC(=O)c2cnccn2)n1)Nc1nc(-c2cccnc2)cs1	100	55
COc1ccccc1C(=O)N1CCCC(COc2cccc(C(=O)N3CCCC3)c2)C1 (centres undefined)	n	n
N#Cc1c(N=Cc2ccco2)sc2c1CCCC2	n	x
COc1ccc(C=C2N=C(c3ccccc3)NNC2=O)cc1	x	n
Cc1nc2cc(N=Cc3ccccc3O)ccc2n1C	n	n

Source: PubChem BioAssay (University of Kansas High Throughput Screening Laboratory)
